# TROY NFkB inh: blocks TROY-dependent signaling in reporter cells; Q293 LMP1-TROYcd NF-kB luciferase reporter, 4 h; inhibition, % at 10 µM; 0.98% of 360,000 active;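 active = compounds whose plate-normalised and pattern-corrected inhibition of the luciferase reporter signal at the single screening dose is 50% or more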
# HSP90 inh: inhibitors of HSP90 luciferase refolding in rabbit reticulocyte lysate; luciferase refolding luminescence, 3 h; 0.91% of 290,000 active; inhibition, % at 5.6 µM; AID 1789;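 active = inhibition above the screen-wide mean plus 3 SD, computed separately per campaign, cut at about 16% in these data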;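 also: 0% = DMSO wells and 100% = 60 µM geldanamycin wells; inhibitors lower the luminescence because luciferase stays unfolded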
# TWEAK Fn14 block: inhibitors of TWEAK-Fn14 interaction signaling; inhibition, % at 10 µM; 2% of 360,000 active; TWEAK-stimulated Fn14 reporter cells, luciferase luminescence, 8 h; in the data active = inhibition above about 50%
# LGR2 antag: inhibitors of bursicon-induced Drosophila LGR2 receptor cAMP signaling. HEK293 LGR2, CRE-luciferase, bursicon-stimulated, 4 h. inhibition, % at 9.99 µM. 0.35% of 380,000 active. AID 720647;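 active = drop in luminescence signal, shown as inhibition above about 50% in the replicate tests, limit read from the data, passing the limit was not always enough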;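 also: agonist challenge used bursicon conditioned medium at about half maximal strength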
# * hit, by the source's call; . = not tested or not shown. An excerpt weighted towards active compounds, which were near 2.2% of everything screened.
SMILES,TROY NFkB inh,HSP90 inh,TWEAK Fn14 block,LGR2 antag
Nc1ccc(-c2nc3c(Cl)cc(N)cc3[nH]2)cc1,62*,-2,67*,.
O=C(Nc1nc(-c2ccc(S(=O)(=O)N3CCCCCC3)cc2)cs1)c1ccccc1,45,-3,70*,.
CCC(C)C(NS(=O)(=O)c1ccc(C)cc1)C(=O)O (stereo not given),3,0,7,-8
Nc1nc(N)c2cc(Sc3ccc4ccccc4c3)ccc2n1,84*,5,52*,19
COc1ccc(/C=C/C(=O)OC2CCCN(C)C2)cc1 (stereo not given),-24,10,-7,-10
c1ccc2c(c1)oc1c(Nc3ccc4c(c3)OCCO4)ncnc12,-39,5,67*,25
Cc1cccc(-n2c(C)cc(C=C3C(=O)c4ccccc4C3=O)c2C)c1,80*,0,92*,19
CCC(=O)Nc1nc2ccc3sc(C)nc3c2s1,49,12,69*,-30
C[C@H](CO)N1C[C@H](C)[C@H](CN(C)C(=O)c2ccccc2)OCCCC[C@H](C)Oc2ccc(NC(=O)Nc3cccc4ccccc34)cc2C1=O,.,.,.,4
CCN(CC)c1ccc(/C=N/NC(=O)c2ccco2)cc1,16,-1,64*,3
CCOc1ccc(N(C(C)C(=O)NN=C2CCCCCCC2)S(C)(=O)=O)cc1 (stereo not given),-26,-4,0,4
O=C(NC(=S)Nc1ccc(CN2CCOCC2)cc1)c1ccc(-c2cccc(Cl)c2)o1,58*,4,49,67*
C/C=C/c1cnc2c(c1)C(=O)N([C@H](C)CO)C[C@H](C)[C@@H](CN(C)C(=O)Nc1ccc(OC)cc1)O2,.,.,.,-1
COc1cccc(C=NNc2nc3ccccc3s2)c1OC,45,.,34,26
C[C@@H]1CCCCO[C@H](CN(C)S(=O)(=O)c2cn(C)cn2)[C@H](C)CN([C@@H](C)CO)C(=O)c2cc(NC(=O)c3ccncc3)ccc2O1,.,.,.,-16
CCCNC(=O)C[C@H]1CC[C@@H]2[C@H](COC[C@H](O)CN2Cc2cccc(F)c2)O1,.,.,.,11
COc1ccccc1NC(=O)NC1CC(=O)N(c2ccc3c(c2)OCCO3)C1 (stereo not given),-8,.,13,7
Cc1ccc(C(=O)NC(C#N)=C(Cl)Cl)cc1,.,1,.,106*
O=C(NC(=S)N1CCCCC1c1cccnc1)c1ccc(F)cc1 (stereo not given),73*,-4,5,10
Cc1cc(SCC(=O)Nc2ccccc2)n2ncc(-c3ccccc3)c2n1,63*,-2,32,-3
COc1cc(-c2cnc3c(NC(C)=O)cc(-c4ccc(N5CCN(C)CC5)cc4)cn23)cc(OC)c1OC,63*,.,54*,22
CC(C)(C)C(=O)Cn1ncc(Cl)c(Cl)c1=O,3,3,97*,.
C[C@H](CO)N1C[C@H](C)[C@@H](CN(C)S(=O)(=O)c2cccs2)Oc2ccc(NS(=O)(=O)c3cccs3)cc2CC1=O,.,.,.,17
COc1ccc(CN(C(=O)CSc2nnc(-c3c[nH]c4ccccc34)o2)c2ccc(F)cc2)cc1OC,38,1,72*,.
O=C(C[C@H]1C[C@H]2c3cc(NC(=O)NC4CCCCC4)ccc3O[C@H]2[C@@H](CO)O1)NC1CCCCC1,.,.,.,19
SMILES,TROY NFkB inh,HSP90 inh,TWEAK Fn14 block,LGR2 antag
O=C(CCc1nc(-c2ccccc2F)no1)Nc1ccc(Oc2ccccc2)cc1,44,3,52*,14
Cc1ccc(CSc2nnc(-c3ccncc3)n2C)cc1,4,-2,-5,.
Cc1ccc(/C=C2/NC(=O)N(c3ccccc3)C2=O)o1,25,-3,8,.
O=C(Cc1cccnc1)N[C@H]1CC[C@H](CCNS(=O)(=O)c2ccccc2Cl)O[C@@H]1CO,.,.,.,2
C/C=C/c1ccc([C@@H]2[C@H](CO)N(CC3CC3)[C@H]2CNC(=O)c2ccccc2)cc1,.,.,.,-34
COc1cc(/C=N/NC(=O)c2cccc([N+](=O)[O-])c2)ccc1OCc1ccccc1,-22,5,-15,-40
CN=c1scc(-c2ccc(Br)cc2)n1C,-15,-8,9,.
C[C@@H]1CN([C@H](C)CO)C(=O)c2cc(NS(=O)(=O)c3ccccc3)ccc2O[C@@H](C)CCCCO[C@H]1CN(C)Cc1ccc(C(=O)O)cc1,.,.,.,-5
CCN(CC)CCN(Cc1cc2cc(C)cc(C)c2[nH]c1=O)C(=S)NCc1ccco1,18,0,5,17
Cc1ccc(C(=O)Nc2cnc3ccccc3c2)cc1,87*,87*,105*,.
CCOC(=O)N1CCN(C(=O)C2CCC(CNS(=O)(=O)c3ccc(Cl)cc3)CC2)CC1 (stereo not given),.,10,51*,.
O=S(=O)(c1ccc(-c2csc(Nc3ccc(Br)cc3)n2)cc1)N1CCCC1,36,2,61*,2
CCN(CC)S(=O)(=O)c1ccc(/C=C/C(=O)Nc2ccc(F)cc2F)cc1,3,-4,76*,-7

# From PubChem BioAssay
